# Experiments:
# Assay in all cases: SPOT peptide array binding signal intensity (averaged, normalized) (arbitrary units (background-subtracted, floor 0; scale differs between SH3 domains)); higher = stronger binding of the SH3 domain to the peptide
# [1] = target: AgAbp1
# In short: (§1)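 Peptides were synthetic 15-mers on cellulose membranes, with every cysteine replaced by serine. They were incubated overnight at 4°C with GST-SH3 domains from four yeast species at 10 μg/ml in TBS-based blocking buffer. Binding signal, the replicate-averaged normalized and background-subtracted spot intensity, is in arbitrary units that differ between domains.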
# [2] = target: AgBbc1
# In short: as §1
# [3] = target: AgBem1-D1
# In short: as §1
# [4] = target: AgBzz1-D1
# In short: as §1
# [5] = target: AgBzz1-D2
# In short: as §1
# [6] = target: AgCyk3
# In short: as §1
# [7] = target: AgFus1
# In short: as §1
# [8] = target: AgHof1
# In short: as §1
# [9] = target: AgHse1
# In short: as §1
# [10] = target: AgLsb1
# In short: as §1
# [11] = target: AgLsb4
# In short: as §1
# [12] = target: AgMyo5
# In short: as §1
# [13] = target: AgNbp2
# In short: as §1
# [14] = target: AgRvs167
# In short: as §1
# [15] = target: AgSho1
# In short: as §1
# [16] = target: AgSla1-D1-D2
# In short: as §1
# [17] = target: AgSla1-D3
# In short: as §1
# [18] = target: CaAbp1-D1
# In short: as §1
# [19] = target: CaAbp1-D2
# In short: as §1
# [20] = target: CaBbc1
# In short: as §1
# [21] = target: CaBem1-D1
# In short: as §1
# [22] = target: CaBzz1-D1
# In short: as §1
# [23] = target: CaBzz1-D2
# In short: as §1
# [24] = target: CaCyk3
# In short: as §1
# [25] = target: CaFus1
# In short: as §1
# [26] = target: CaHof1
# In short: as §1
# [27] = target: CaHse1
# In short: as §1
# [28] = target: CaLsb1
# In short: as §1
# [29] = target: CaLsb4
# In short: as §1
# [30] = target: CaMyo5
# In short: as §1
# [31] = target: CaNbp2
# In short: as §1
# [32] = target: CaRvs167
# In short: as §1
# [33] = target: CaRvs167-3
# In short: as §1
# [34] = target: CaSho1
# In short: as §1
# [35] = target: CaSla1-D1-D2
# In short: as §1
# [36] = target: CaSla1-D3
# In short: as §1
# [37] = target: ScAbp1
# In short: as §1
binder,measurement,setting,value
FPPKRKPLLRPQRSD,SPOT peptide array binding signal intensity,[1],766
same,SPOT peptide array binding signal intensity,[2],332
same,SPOT peptide array binding signal intensity,[3],170
same,SPOT peptide array binding signal intensity,[4],59
same,SPOT peptide array binding signal intensity,[5],81
same,SPOT peptide array binding signal intensity,[6],3.5
same,SPOT peptide array binding signal intensity,[7],303
same,SPOT peptide array binding signal intensity,[8],156
same,SPOT peptide array binding signal intensity,[9],294
same,SPOT peptide array binding signal intensity,[10],26.5
same,SPOT peptide array binding signal intensity,[11],33.5
same,SPOT peptide array binding signal intensity,[12],≤ 0
same,SPOT peptide array binding signal intensity,[13],590
same,SPOT peptide array binding signal intensity,[14],9
same,SPOT peptide array binding signal intensity,[15],45
same,SPOT peptide array binding signal intensity,[16],230
same,SPOT peptide array binding signal intensity,[17],5
same,SPOT peptide array binding signal intensity,[18],1450
same,SPOT peptide array binding signal intensity,[19],2460
same,SPOT peptide array binding signal intensity,[20],793
same,SPOT peptide array binding signal intensity,[21],934
same,SPOT peptide array binding signal intensity,[22],257
same,SPOT peptide array binding signal intensity,[23],135
same,SPOT peptide array binding signal intensity,[24],292
same,SPOT peptide array binding signal intensity,[25],589
same,SPOT peptide array binding signal intensity,[26],1.25
same,SPOT peptide array binding signal intensity,[27],57.2
same,SPOT peptide array binding signal intensity,[28],≤ 0
same,SPOT peptide array binding signal intensity,[29],1020
same,SPOT peptide array binding signal intensity,[30],12
same,SPOT peptide array binding signal intensity,[31],371
same,SPOT peptide array binding signal intensity,[32],221
same,SPOT peptide array binding signal intensity,[33],18.5
same,SPOT peptide array binding signal intensity,[34],245
same,SPOT peptide array binding signal intensity,[35],872
same,SPOT peptide array binding signal intensity,[36],9.75
same,SPOT peptide array binding signal intensity,[37],598

# Source: the supplement of paper PMC4466140
